Only some compounds are listed: those with a hit (about 10% of all), similar ones and a draw of the others.
NIH3T3 tox: Cytotoxic Profiling in NIH 3T3 Cell Line of Diverse Libraries Using Quantitative High-Throughput Screening | NIH 3T3 viability, CellTiter-Glo ATP luminescence, 48-72 h | 4.3% of 94,000 active | Potency, µM (doses to about 96.7 µM), without a hit: at the highest dose activity change, negative = cytotoxicity, usual class: inhibitors; also: nearly all actives have a fitted effect of over 55% in size
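NIH 3T3 cells at 400 cells/well received 23 nL of compound by pintool and were incubated 48 or 72 h at 37 °C. Viability was read as ATP-coupled CellTiter-Glo luminescence.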
hNpr1 antagonist: Natriuretic polypeptide receptor (hNpr1) antagonism - Primary qHTS; HEK293 hNpr1 GloSensor cGMP, ANP-stimulated luminescence; Atrial natriuretic peptide receptor 1 (Homo sapiens), P16066; Potency, µM (top dose mostly 46.3 µM), inactives show top-dose activity change, negative = inhibition, hits mostly inhibitors; 1.6% of 76,000 active; AID 1347048, 2019; calls by dose curve; also: nearly all actives have a fitted effect of over 60% in size
Target sequence (P16066 whole entry, looked up): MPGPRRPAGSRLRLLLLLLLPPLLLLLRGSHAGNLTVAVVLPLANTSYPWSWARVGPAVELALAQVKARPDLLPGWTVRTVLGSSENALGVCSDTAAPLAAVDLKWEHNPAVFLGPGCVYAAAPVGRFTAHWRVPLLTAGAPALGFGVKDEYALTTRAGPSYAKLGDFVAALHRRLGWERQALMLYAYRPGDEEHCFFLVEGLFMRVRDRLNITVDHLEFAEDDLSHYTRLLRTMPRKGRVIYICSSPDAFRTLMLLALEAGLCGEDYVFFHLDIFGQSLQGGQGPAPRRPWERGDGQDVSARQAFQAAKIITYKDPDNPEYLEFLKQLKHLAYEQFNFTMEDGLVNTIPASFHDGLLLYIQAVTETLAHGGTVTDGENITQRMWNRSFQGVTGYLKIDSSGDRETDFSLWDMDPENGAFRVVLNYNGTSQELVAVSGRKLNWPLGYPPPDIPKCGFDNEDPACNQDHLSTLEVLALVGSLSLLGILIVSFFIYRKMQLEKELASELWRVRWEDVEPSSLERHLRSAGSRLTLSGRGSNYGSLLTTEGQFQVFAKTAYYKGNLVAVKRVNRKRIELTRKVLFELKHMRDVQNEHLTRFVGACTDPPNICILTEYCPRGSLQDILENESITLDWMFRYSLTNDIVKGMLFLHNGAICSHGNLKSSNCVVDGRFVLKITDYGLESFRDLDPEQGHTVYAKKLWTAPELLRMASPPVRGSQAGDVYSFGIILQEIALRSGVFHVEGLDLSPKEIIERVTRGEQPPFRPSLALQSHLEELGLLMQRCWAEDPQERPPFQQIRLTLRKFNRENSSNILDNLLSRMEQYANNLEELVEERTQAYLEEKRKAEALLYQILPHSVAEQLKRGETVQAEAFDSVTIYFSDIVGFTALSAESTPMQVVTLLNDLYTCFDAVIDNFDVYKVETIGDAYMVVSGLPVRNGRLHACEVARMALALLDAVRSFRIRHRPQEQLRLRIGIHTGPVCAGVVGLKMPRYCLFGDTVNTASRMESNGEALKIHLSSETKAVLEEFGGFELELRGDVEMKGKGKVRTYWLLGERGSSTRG
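Compound pre-incubated 30 min at room temperature on GloSensor-loaded HEK293 cells stably carrying hNpr1 and the pGS-40F cGMP biosensor. Stimulation uses hNppA at 0.1 nM final; luminescence is taken at baseline and 20 min post-agonist.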
HEK cytotox: Cytotoxic Profiling in HEK 293 Cell Line of Diverse Libraries Using Quantitative High-Throughput Screening; HEK 293 viability, ATP luminescence (CellTiter-Glo), 48-72 h; Potency, µM (series often up to 115 µM), without a hit: top-dose activity change, negative = cytotoxicity, usual class: inhibitors; 6.6% of 94,000 active; AID 1345083, 2018; also: nearly all actives have a fitted effect of over 60% in size
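ATP-coupled CellTiter-Glo luminescence served as viability read-out, recorded 10 min after reagent addition at room temperature. HEK 293 cells, 250 cells/well, had been incubated with pintool-transferred compound for 48 or 72 hr at 37 degree Celsius.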
Luciferase inh: Firefly luciferase inhibition profiling of diverse chemical library using quantitative high-throughput screening; purified P. pyralis luciferase, luminescence, biochemical; Potency, µM (doses to about 115 µM), hits mostly inhibitors; 2.5% of 76,000 active; AID 1347043, 2019; also: nearly all actives have a fitted effect of over 65% in size
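Purified 10nM P. pyralis luciferase with 10uM D-luciferin and 10uM ATP in 50mM Tris acetate pH 7.5, 10mM Mg acetate, 0.01% Tween-20, 0.05% BSA. qHTS titration; luminescence read by CCD imager.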
GPT2 inh: Primary qHTS assay for inhibitors of Glutamate pyruvate transaminase 2 (GPT2); Recombinant GPT2, coupled pyruvate oxidase/HRP Amplex Red fluorescence; Potency, µM (doses to about 57.7 µM), without a hit: at the highest dose activity change, negative = inhibition, hits mostly inhibitors; 0.25% of 100,000 active; AID 1671188, 2021; also: nearly all actives have a fitted effect of over 60% in size
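Recombinant GPT2 (10ng/uL) with 250uM a-KG and 2mM L-alanine, 30 min at room temperature, in HEPES pH 7.5 buffer. Pyruvate detected by pyruvate oxidase/HRP/Amplex Red fluorescence after 30 min in the dark; AOA (50uM) as positive control.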
The depositor's hits bear a star; [ ] = remark or other dose. Unless noted, calls follow the shape of the dose curve; as a rule, active = well fitted curve in the direction sought with a large enough effect; inconclusive = small, poorly fitted or top-dose-only effect, or another doubt; inactive = no such curve, though single readings can be large; an effect the other way counts as inactive or inconclusive. % is scaled to controls: 0 for no effect and ±100 for the full control effect; potency is read from the fitted curve at half-maximal effect.

For CC(C)c1ccc(CC(=O)N2CCCc3ncc(C(=O)NCCc4c[nH]c5ccccc45)cc32)cc1 the results were NIH3T3 tox 11.2µM*, hNpr1 antagonist -4.9%, HEK cytotox 25.1µM*, Luciferase inh inactive and GPT2 inh -24.7%.
`O=c1n(-c2ccc([N+](=O)[O-])cc2)nc2n1CCN(CC1CC1)C2` gave NIH3T3 tox inconclusive, hNpr1 antagonist inconclusive, HEK cytotox 35.5µM*, Luciferase inh inconclusive and GPT2 inh -12.2%[88.5 µM].
CC(C)c1nccn1CCCNC(=O)c1ccc(N2CCCCCC2)nc1 was read as NIH3T3 tox inconclusive, hNpr1 antagonist -11.3%, HEK cytotox 79.4µM*, Luciferase inh inactive and GPT2 inh 0.4%.
For COc1ccc(-c2cc(C[C@H]3CNCC[C@H]3CC(=O)NCc3ccccc3OC)no2)cc1 the results were NIH3T3 tox 70.8µM*, hNpr1 antagonist -6.3%, HEK cytotox inconclusive, Luciferase inh inactive and GPT2 inh -5.3%.
CC(C)(C)c1cc(C(=O)N2CCCC2)nn2cccc12 was read as NIH3T3 tox 28.2µM*, HEK cytotox inconclusive and GPT2 inh -3.0%[88.5 µM].
Cc1ccc(CC2CCOC3(CCN(C(=O)c4cccc(C#N)c4)CC3)C2)cc1 (stereo not given) was read as NIH3T3 tox inconclusive, hNpr1 antagonist inconclusive, HEK cytotox 50.1µM*, Luciferase inh inactive and GPT2 inh -13.4%.
Screening Cc1onc(C(=O)NCc2ccc3[nH]c(-c4ccc(F)cc4)c(C)c3c2)c1CO returned NIH3T3 tox inconclusive, hNpr1 antagonist inconclusive, HEK cytotox inconclusive, Luciferase inh inconclusive and GPT2 inh 0.6%.
`c1cc(-c2cc(-c3ccncc3)c3cncn3c2)cc(N2CCOCC2)c1` gave NIH3T3 tox 22.4µM*, hNpr1 antagonist -12.7%[70.6 µM], HEK cytotox inconclusive, Luciferase inh inactive and GPT2 inh inactive.
Screening CCc1nc2c(c(-c3ccc(O)cc3)n1)CCN(C(=O)Cc1ccccn1)CC2 returned NIH3T3 tox -6.3%, HEK cytotox inactive and GPT2 inh inactive.
For C[C@]1(CO)[C@H]2Cc3sc(NC(=O)c4cccc(F)c4)nc3[C@@H](CC(=O)N3CCCCC3)[C@]2(C)CC[C@H]1O the results were NIH3T3 tox -22.3%, hNpr1 antagonist -17.9%, HEK cytotox inconclusive, Luciferase inh inactive and GPT2 inh inactive.
Screening Cc1cccc(N2CCN(C(=O)CCc3ccnc(N4CCCC4)c3)CC2)c1 returned NIH3T3 tox -22.3%, hNpr1 antagonist -14.6%, HEK cytotox inconclusive, Luciferase inh inactive and GPT2 inh inactive.
Screening Cc1nn(-c2ccc(F)cc2)c(Oc2ccc(F)cc2F)c1CCC(=O)N1CCSCC1 returned NIH3T3 tox inconclusive, hNpr1 antagonist -18.5%, HEK cytotox inconclusive, Luciferase inh inactive and GPT2 inh -11.0%.
`Cc1c(-c2ccc(F)cc2)[nH]c2ccc(CNC(=O)c3n[nH]c4c3CCCC4)cc12` gave NIH3T3 tox 31.6µM*, hNpr1 antagonist 15.8µM*, HEK cytotox inconclusive, Luciferase inh 15.8µM* and GPT2 inh 4.0%.
Screening COc1ccc(-c2cccc(C(=O)N3CCN([S+](=O)([O-])c4c(C)noc4C)CC3)c2)nn1 returned NIH3T3 tox inconclusive and HEK cytotox -17.0%.
Screening COc1ccccc1C(=O)N1CCC(N2C(=O)c3c(c(C)nn3-c3ccccc3)C2C2CC2)C1 (stereo not given) returned NIH3T3 tox inconclusive and HEK cytotox 39.8µM*.
CCCCCNC(=O)C1CCCN1Cc1cccc(-c2ccc(C)c(Cl)c2)c1 (stereo not given) was read as NIH3T3 tox inconclusive and HEK cytotox 44.7µM*.
For Cc1ccc(NC(=O)COc2cccc(-c3nnc4n3CCCC4)c2)cc1 the results were NIH3T3 tox -20.4%, hNpr1 antagonist 3.7%, HEK cytotox -10.4%, Luciferase inh inactive and GPT2 inh inactive.
Screening O=C(C1CCCN1C(=O)C1CCCC1)N1CCC(N2CCOCC2=O)CC1 (stereo not given) returned NIH3T3 tox -2.6%, HEK cytotox 3.9% and GPT2 inh inactive.
Screening O=C1CC2(CCN([S+](=O)([O-])c3cccc(C(F)(F)F)c3)CC2)Oc2ccccc21 returned NIH3T3 tox inconclusive, hNpr1 antagonist 0.0%, HEK cytotox inconclusive, Luciferase inh inactive and GPT2 inh inactive.
Screening COc1ccccc1CN1CCOCC2(C1)CN([S+](=O)([O-])c1ccccc1)C2 returned NIH3T3 tox -18.5%[138 µM], hNpr1 antagonist 1.0%[70.6 µM], HEK cytotox inconclusive, Luciferase inh inactive and GPT2 inh inactive.
`CCn1cc(C(CC(=O)N2CCC(C)CC2)c2cccc(Cl)c2)c2ccccc21` (stereo not given) gave NIH3T3 tox inconclusive, hNpr1 antagonist -15.9%, HEK cytotox 39.8µM*, Luciferase inh inactive and GPT2 inh inactive.
For O=C(CN1C(=O)COc2ccc(C(=O)COc3ccccc3F)cc21)NC1CCCCC1 the results were NIH3T3 tox -10.4%, hNpr1 antagonist -1.2%, HEK cytotox -18.2%, Luciferase inh inactive and GPT2 inh inactive.
`CC1=C[C@@H](CNCc2ccc(Cl)cc2)[C@H](C(C)C)C[C@H]1Cc1nnc(-c2cncn2C)o1` gave NIH3T3 tox 39.8µM*, hNpr1 antagonist -12.0%, HEK cytotox 79.4µM*, Luciferase inh inactive and GPT2 inh inactive.
`COc1cc(C(=O)NC2CCCc3c2[nH]c2c(Cl)cccc32)cc(OC)c1OC` (stereo not given) gave NIH3T3 tox -12.8%, hNpr1 antagonist -13.1%, HEK cytotox inconclusive, Luciferase inh inactive and GPT2 inh -0.3%.
For Fc1ccc2nc(CO[C@H]3CN(Cc4cnc5ccccc5c4)C[C@H]3F)[nH]c2c1 the results were NIH3T3 tox inconclusive, hNpr1 antagonist inconclusive, HEK cytotox 70.8µM*, Luciferase inh inactive and GPT2 inh -2.4%[88.5 µM].
For COC(C)(C)C(=O)N1CCN(c2nc(-c3ccccc3)nc3c2CCC3)CC1 the results were NIH3T3 tox -15.6%, hNpr1 antagonist 3.9%, HEK cytotox 79.4µM*, Luciferase inh inactive and GPT2 inh -24.8%.
`Cc1nnc2ccc(N3CCN(C(=O)Cc4ccccc4Cl)CC3)nn12` gave NIH3T3 tox inconclusive and HEK cytotox -25.3%.
For Cc1oc(-c2cccc(C(F)(F)F)c2)nc1CN1CCCC(CO)C1 (stereo not given) the results were NIH3T3 tox -26.8%, hNpr1 antagonist 1.5%, HEK cytotox inconclusive, Luciferase inh inactive and GPT2 inh -4.2%.

Source: PubChem
